Source: PubChem
Rows were chosen to be rich in hits. Some 4.8% of all compounds tested hit in one or more screens of this group.
USP1 inh: blocks the human USP1/UAF1 deubiquitinase complex; 390,000 compounds, 0.23% hits; AID 743255; Potency, µM (titrated, usually from 57.1 µM), for the others: at the top dose activity change, negative = inhibition, actives largely listed as inhibitors; O94782; recombinant USP1/UAF1, Ub-Rhodamine cleavage fluorescence; note: potency is the fitted concentration of half-maximal effect; % is set by controls: 0 for no effect and ±100 for the full control effect; nearly all actives have a fitted effect of over 60% in size
Target sequence (O94782 whole entry, looked up): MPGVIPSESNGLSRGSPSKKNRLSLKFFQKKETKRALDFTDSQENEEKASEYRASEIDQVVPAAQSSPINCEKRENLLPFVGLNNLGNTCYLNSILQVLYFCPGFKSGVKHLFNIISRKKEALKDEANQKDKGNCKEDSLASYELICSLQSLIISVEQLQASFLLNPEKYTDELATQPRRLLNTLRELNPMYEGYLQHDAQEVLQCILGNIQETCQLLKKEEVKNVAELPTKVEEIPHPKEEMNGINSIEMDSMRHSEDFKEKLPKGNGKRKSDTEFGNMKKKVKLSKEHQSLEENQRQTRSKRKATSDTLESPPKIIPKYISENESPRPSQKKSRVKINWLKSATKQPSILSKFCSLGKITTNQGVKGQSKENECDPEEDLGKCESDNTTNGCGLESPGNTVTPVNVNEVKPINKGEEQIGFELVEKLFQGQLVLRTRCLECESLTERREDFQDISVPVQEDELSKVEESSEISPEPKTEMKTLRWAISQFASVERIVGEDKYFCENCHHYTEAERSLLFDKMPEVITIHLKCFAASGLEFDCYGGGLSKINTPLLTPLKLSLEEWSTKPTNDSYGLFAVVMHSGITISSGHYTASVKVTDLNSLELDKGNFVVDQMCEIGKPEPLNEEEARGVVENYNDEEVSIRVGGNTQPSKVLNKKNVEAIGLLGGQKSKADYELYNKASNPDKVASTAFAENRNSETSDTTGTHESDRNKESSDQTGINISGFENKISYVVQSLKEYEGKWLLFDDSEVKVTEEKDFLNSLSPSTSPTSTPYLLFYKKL
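Step one: compound is pinned into 1nM USP1/UAF1 in HEPES pH 7.8 buffer with TCEP. Step two: 15 min room-temperature incubation. Step three: Ub-Rho (150nM final) starts cleavage, tracked by fluorescence over six one-minute reads.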
ATXN viability: reduces viability in counter-screen for ATXN expression inhibitors; S2 cells (HEK-293 line with an ATXN2-luciferase reporter) viability, CellTiter-Fluor protease fluorescence, 24 h; Potency, µM (top dose mostly 56.7 µM), hits mostly cytotoxic; 400,000 compounds, 0.49% hits; AID 651635; note: potency is the fitted concentration of half-maximal effect; nearly all actives have a fitted effect of over 40% in size
USP2a inh: inhibitors of human ubiquitin-specific protease USP2a; USP2 core, Ub-CHOP2 coupled fluorogenic reporter, 485/531; 330,000 compounds, 0.01% hits; O75604; Potency, µM (series often up to 38.3 µM), for inactives: top-dose activity change, negative = inhibition, usual class: inhibitors;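 note: potency is the fitted concentration of half-maximal effect; plate controls were DMSO wells for no effect and full inhibition by NEM control for full effect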
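Deubiquitinase activity read as fluorescence (485/531 nm) after Ub-CHOP2 cleavage activates the enterokinase reporter on its substrate; USP2 core 10nM, Ub-CHOP2 and substrate 25nM each, 30min compound preincubation then 60min RT; data normalized to NEM, curves fitted.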
IL1B secr inh: blocks inflammasome-driven IL-1 beta release | activity change, % at 57.5 µM | 360,000 compounds, 4.7% hits | THP-1 LPS/ATP IL-1B secretion, AlphaLISA, 16 h; hits give low values; in the data active = activity change below about -50%; inconclusive = mostly about -30% to -49%; note: % is set by controls: 0 for no effect and ±100 for the full control effect
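THP-1 cells pretreated 1 hr with compounds (up to 57.5 uM final), then stimulated with LPS (250 ng/mL final) plus ATP (1.25 mM final); secreted IL-1B measured by AlphaLISA after 16 hr, decreased signal indicating inhibition.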
ATXN2 expr inh: reduces ATXN2 reporter expression in HEK-293 cells | HEK-293 ATXN2-luciferase reporter, luminescence, 24 h | Potency, µM (top dose mostly 57 µM), for the others: at the top dose activity change, negative = inhibition, most hits filed as inhibitors | 360,000 compounds, 0.72% hits; note: potency is the fitted concentration of half-maximal effect; % is set by controls: 0 for no effect and ±100 for the full control effect; nearly all actives have a fitted effect of over 55% in size
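qHTS (up to 57 uM final) was run with 24 h compound exposure of reporter cells at 37 °C. Each well was multiplexed: SteadyGlo luminescence measured ATXN2-luciferase expression after a fluorogenic Gly-Phe-AFC viability readout (25 uM final).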
Active calls of the source: *; i = inactive; ? = inconclusive; / = not tested or not shown; ! = repeats disagree; [ ] = remark or other dose. Unless noted, calls come from the whole dose curve; as a rule, active = well fitted curve in the direction sought with a large enough effect; inconclusive = small, poorly fitted or top-dose-only effect, or another doubt; inactive = no such curve, though single readings can be large; an effect the other way counts as inactive or inconclusive.

SMILES | USP1 inh | ATXN viability | USP2a inh | IL1B secr inh | ATXN2 expr inh
CN1C(=O)c2ccccc2Sc2ccc(NC(=O)c3ccc(C#N)cc3)cc21 | -31% | ? | / | / | -10%
Cc1ccc2nc3sc(C(=O)NCc4ccco4)c(N)c3cc2c1 | 367% | i | ? | -8 | 7%
O=S(=O)(c1cccc(F)c1)N1CCN(c2nc(-c3cccnc3)nc3ccccc23)CC1 | -22% | i | 1% | -57* | -25%
CCc1nnc2c(NCc3cccc(OC)c3)nc3ccccc3n12 | -3% | i | / | / | 1%
Cc1ccc(/C=C(\C#N)C(=O)Nc2cccc(Br)c2)o1 | -12% | / | / | / | /
CCN(C(=O)COC(=O)c1ccccc1Nc1ccccc1)c1c(N)n(Cc2ccccc2)c(=O)[nH]c1=O | -21% | ? | / | -50* | /
Cc1ccnc(Nc2nc(-c3c(C)nc4sccn34)cs2)c1 | ? | / | -6% | -61* | /
CCc1nc2ccc(C(=O)Nc3cccc(NS(C)(=O)=O)c3)cn2c1N(C)C(=O)Cc1ccccc1 | / | i | / | -87* | -3%
COc1ccc(C2C3=C(CC(C)(C)CC3=O)Oc3ncn(Cc4ccccc4)c(=N)c32)cc1 (stereo not given) | -17% | ? | 2% | -55* | -25%
O=C(c1ccc(-c2cccc(C(F)(F)F)c2)o1)N1CCCCCCC1 | -26% | ? | 5% | -5 | 9%
COc1cc(C(=O)NCCCN(C)C)ccc1OCC(=O)Nc1cccc(C(F)(F)F)c1 | -15% | ? | -1% | -53* | ?
C=CCNc1nc(NCc2ccc(N(C)C)cc2)c2sc(-c3ccccc3)cc2n1 | / | ? | / | -24 | -8%
O=C(Cc1csc(NC(=O)c2ccccc2)n1)NO | -14% | ? | 4% | -58* | -14%
CCN(CC(=O)Nc1ccc(C)c(F)c1)CC(=O)NC(C)(C)C | -16% | i | 2% | 24 | 4%
O=C(N/N=C/c1ccc([N+](=O)[O-])o1)c1ccccc1-n1cccc1 | -13% | ? | -2% | -66* | ?
O=C(NCC(=O)N1CCN(C(c2ccccc2)c2ccccc2)CC1)c1ccc(Br)o1 | -20% | i | -3% | -73* | -33%
COC(=O)[C@]12CCCCC=C1N(CCc1ccc(OC)c(OC)c1)C(=O)[C@H](CC(=O)N1CCN(C(=O)C3CC3)CC1)C2 | / | / | / | -21 | /
O=C(COc1ccccc1)NCC(c1ccco1)N1CCCCC1 (stereo not given) | -2% | i | -3% | -4 | -9%
CCOc1cc2[nH]c(=S)n(Cc3ccc(C(=O)NCCN(CC)CC)cc3)c(=O)c2cc1OCC | -27% | ? | -2% | -99* | -35%
Cc1ccc(C)c(OCCOCCn2c(-c3ccc(Br)cc3)nc3ccccc3c2=O)c1C | -18% | i | / | / | 10%
CCOC(=O)c1ccccc1NC(=O)c1cc(S(=O)(=O)N2CCOCC2)ccc1F | -5% | i | 1% | -54* | 3%
CC(C)N1CCCC(C)(C(=O)Nc2ccccc2)C1 (stereo not given) | / | i | / | 14 | 6%
CCOc1ccc(Nc2cc(C)nc3c(C)cccc23)cc1 | 2% | ? | 1% | -63* | -25%
COc1c(OC(C)=O)ccc(/C=C/c2ccc3cccc(OCc4ccccc4)c3n2)c1[N+](=O)[O-] | -8% | ? | 0% | -50* | 22%
O=C(NCCC1CCCCN1S(=O)(=O)c1ccc(F)cc1)C(=O)NCc1cccnc1 (stereo not given) | -3% | i | 2% | -10 | -4%
SMILES | USP1 inh | ATXN viability | USP2a inh | IL1B secr inh | ATXN2 expr inh
COCCN(C(=O)COC(=O)/C=C/c1ccc2ccccc2n1)c1c(N)n(Cc2ccccc2)c(=O)[nH]c1=O | -6% | i | 0% | 0 | -17%
CCCCN(C(=O)CSc1cc(C)c2ccccc2n1)c1c(N)n(Cc2ccccc2)c(=O)[nH]c1=O | -19% | i | 3% | -59* | 4%
CCOC(=O)C(C)Oc1cccc2c(=O)n(CC(=O)NCc3ccc(F)cc3)ccc12 (stereo not given) | -16% | ? | 10% | 84 | /
Cc1cc(OCC(=O)Nc2sc3c(c2C#N)CCC(C)C3)ccc1Cl (stereo not given) | -23% | i | / | / | 11%
N#Cc1c(-c2ccccc2)nc(SCC(=O)N2c3ccccc3Sc3ccccc32)[nH]c1=O | 32µM* | i | -10% | -20 | -24%
CSc1ccccc1C(=O)NCCOc1cccc(C)c1 | -17% | i | 1% | -91* | -11%
CC(C)c1cccc(C(C)C)c1NC(=O)CN(C)C1CCS(=O)(=O)C1 (stereo not given) | -18% | i | 3% | 0 | -21%
CCC(=O)c1ccc(Oc2ccc(C(=O)c3ccc(C)cc3)cc2[N+](=O)[O-])cc1 | -18% | ? | 3% | -80* | -22%
Cc1ccc(NC(=S)NC2CCN(Cc3ccccc3)CC2)c(C)c1 | 2% | i | 2% | -57* | 2%
O=C(O)Cc1cccc(-c2cc(CCCCCCc3ccc(O[C@H]4O[C@H](CO)[C@@H](O)[C@H](O)[C@@H]4O)c(-c4cccc(CC(=O)O)c4)c3)ccc2O[C@H]2O[C@H](CO)[C@@H](O)[C@H](O)[C@@H]2O)c1 | / | i[0.575 µM] | / | / | 5%[0.709 µM]
C(=N\NC1=Nc2cccc3cccc1c23)/c1ccccn1 | ? | ? | 6% | 111 | /
COc1ccc(Nc2ccc(OC)cc2)cc1 | -20% | i | 2% | -52* | 14%
Cc1cccc(C(=O)NCC(=O)OCc2cc(=O)n3nc(C)sc3n2)c1 | 1% | i | / | / | -17%
COC(=O)C1=C(C)NC2=C(C(=O)CC(C)(C)C2)C1c1cn(Cc2ccc(Br)cc2)nc1-c1ccccc1 (stereo not given) | -5% | i | 0% | -13 | -9%
CCCc1nc(SCC(=O)c2ccc(OC)cc2)c2ccccc2n1 | -29% | ? | 5% | -90* | -9%
COc1ccc(CNCCC(c2ccc3c(c2)OCO3)c2ccccc2OC)cc1 (stereo not given) | -1% | / | / | / | ?
Cc1cc2nc(CCN(C(=S)NCC3CCCO3)C3CCCC3)[nH]c2cc1C (stereo not given) | -10% | ? | -5% | -52* | 14%
CN(Cc1nc(Cc2ccccc2F)no1)Cc1cccc2ncccc12 | -3% | i | 7% | -108* | -13%[11.3 µM]
Cc1ccc(Cl)cc1NC(=O)C(C)n1nc(-c2ccccc2)ccc1=O (stereo not given) | -15% | i | / | / | -3%
